High-throughput results deposited in PubChem by Broad Institute.
Hedgehog inh: blocks Sonic Hedgehog signaling; Shh-LIGHT2 Gli-luciferase reporter, 30 h; inhibition, % (no concentration beside the values); 22,000 compounds, 2.1% hits;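 active = mean inhibition across valid replicates above about 65%, limit read from the data; inconclusive = mean under the limit, yet half or more replicates past it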;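 also: pathway switched on by Shh-conditioned medium diluted 1 in 25 in low serum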
NOMO-1 viab: STK33 inhibitor candidate reducing NOMO-1 cell viability. NOMO-1 AML viability, CellTiter-Glo luminescence, 72 h. inhibition, % (no concentration beside the values). 37,000 compounds, 7.5% hits; in the data active = inhibition above about 80%; inconclusive = no clear call, values can overlap the other calls
YB-1 expr inh: YB-1 expression inhibition; U2OS, qRT-PCR YB-1 vs CDIP delta delta Cp, 16 h; hits give high values; zero = DMSO, each unit about twofold; delta delta Cp (YB-1 minus CDIP) (test concentration not listed); 30,000 compounds, 0.37% hits;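 active = delta delta Cp rounded down to an integer at or above 3, about 3 SD of DMSO wells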;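 also: higher means less YB-1 transcript or more CDIP transcript relative to DMSO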
PD-1 reversal: activators reversing PD-1 mediated T-cell inhibition; 29,000 tested, under 10 active; AID 2316; activation, % (no concentration beside the values); primary human CD4 T cells, PD-L1 beads, CellTiter-Glo 96 h; call rule not given here;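 also: 0% = median vehicle wells and 100% = positive control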
MITF inh: inhibitors of MITF; TRPM1 promoter luciferase, luminescence, 24 h; inhibition, % (concentration not given with the values); 37,000 compounds, 0.28% hits; AID 2240; in the data active = inhibition above about 85%; inconclusive = no clear call, values can overlap the other calls; inactive = below about 68%;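 also: human melanocyte line stably carrying TRPM1 promoter luciferase reporter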
* hit, by the source's call; ? = inconclusive; · = no result shown. Shown are actives, neighbours in structure and some others; about 7.4% of the full set was active somewhere.

SMILES | Hedgehog inh | NOMO-1 viab | YB-1 expr inh | PD-1 reversal | MITF inh
COc1ccc(S(=O)(=O)Nc2ccc3c(c2)C(=O)N([C@@H](C)CO)C[C@@H](C)[C@@H](CN(C)Cc2ccc(Oc4ccccc4)cc2)O3)cc1 | · | 113* | 2.4 | · | 60
COCCCNC(=O)[C@]1(Cc2ccccc2CN=[N+]=[N-])N=C(c2ccc(OCCCO)cc2)O[C@@H]1c1ccccc1 | · | · | 0.25 | · | ·
COC(=O)Nc1nc2ccc(C(=O)c3ccccc3)cc2[nH]1 | 42 | 110* | -0.6 | · | 30
O=C(ON1C(=O)c2ccccc2C1=O)C1CCCCC1 | 70* | 126* | -0.33 | -3 | 18
Cc1ccc(-n2c(Cn3c(-c4ccccn4)nc4ccccc43)n[nH]c2=S)c(Br)c1 | · | -15 | · | · | 11
CC1C(=O)C(=O)[C@@H]2O[C@@H]2C1=O (some centres undefined) | ? | 96* | -1.9 | 0 | -4
Cc1ccc(S(=O)(=O)Nc2ccc3c(c2)CC(=O)N([C@@H](C)CO)C[C@H](C)[C@@H](CN(C)Cc2ccc(C(F)(F)F)cc2)O3)cc1 | 69* | 98* | -0.3 | 0 | 23
Cc1ccc(-c2csc3nc4c5ccccc5c(NCCCN5CCOCC5)nn4c(=O)c23)cc1 | · | 114* | · | -15 | -35
CC(C)NC(=O)Nc1ccc2c(c1)C(=O)N([C@H](C)CO)C[C@@H](C)[C@H](CN(C)Cc1ccc(-c3ccccc3)cc1)O2 | 14 | 84* | -0.53 | -2 | -6
N#CC1=C(N)C(C#N)=c2s/c(=C/c3cccc(F)c3)c(=O)n2C1c1cccc(F)c1 (centres undefined) | -26 | 116* | 0.18 | 1 | -13
C[C@H](CO)N1C[C@H](C)[C@@H](CN(C)Cc2ccc3c(c2)OCO3)Oc2ccc(NS(=O)(=O)c3ccc(Cl)cc3)cc2C1=O | · | 36 | -0.037 | -1 | -2
NC(=O)CN1C(=O)C(O)(CC(=O)c2ccc(Cl)s2)c2ccccc21 (centres undefined) | · | 19 | · | · | 29
C[C@@H]1CN([C@@H](C)CO)C(=O)c2cc(NC(=O)C3CC3)ccc2O[C@@H]1CN(C)S(=O)(=O)c1ccc(Cl)cc1 | 4 | 4 | -0.13 | -1 | 2
COC(=O)C1=C(C)NC(C)=C(C(=O)OCCSc2ccccc2)C1C (centres undefined) | -33 | 42 | -0.25 | · | -24
C[C@H](CO)N1C[C@H](C)[C@@H](CN(C)Cc2ccc(C(=O)Nc3ccccc3N)cc2)Oc2ccc(NC(=O)C3CC3)cc2C1=O | · | 18 | -0.93 | 0 | 4
C[C@H](CO)N1C[C@H](C)[C@H](CN(C)CC2CCCCC2)Oc2ccc(NC(=O)NC3CCCCC3)cc2C1=O | 11 | 21 | -0.5 | 0 | 5
C[C@@H]1CN([C@@H](C)CO)C(=O)c2cccc(NC(=O)c3ccc(-c4nccs4)cc3)c2O[C@@H]1CN(C)Cc1ccccc1 | 39 | 14 | 0.28 | -1 | -7
CC(C)(C)c1ccc(OCc2nnc(Sc3ccc([N+](=O)[O-])cn3)n2-c2ccccc2)cc1 | · | 109* | · | -10 | 39
CCC(=O)Nc1ncc2c(n1)CC(C)(C)CC2=O | -24 | 1 | -0.12 | 6 | 4
C[C@H](CO)N1C[C@H](C)[C@H](CN(C)Cc2ccc(C(=O)Nc3ccccc3N)cc2)Oc2ccc(NC(=O)Cc3cn(C)c4ccccc34)cc2C1=O | · | 102* | -0.16 | -2 | 45
C[C@@H]1CN([C@@H](C)CO)C(=O)Cc2cc(NC(=O)Nc3ccc4c(c3)OCO4)ccc2O[C@@H]1CN(C)Cc1ccc(-c2ccccc2)cc1 | -11 | 13 | -0.003 | 1 | 21
Cc1ccc(S(=O)(=O)Nc2ccc3c(c2)CC(=O)N([C@@H](C)CO)C[C@H](C)[C@H](CN(C)CC2CCCCC2)O3)cc1 | · | 102* | -0.31 | -1 | 6
C[C@@H]1CN([C@@H](C)CO)C(=O)c2cccc(NC(=O)C3CCCCC3)c2O[C@H]1CN(C)C(=O)Nc1cccc2ccccc12 | ? | 11 | -0.071 | · | -2
C[C@@H]1CCCCO[C@@H](CN(C)C(=O)Nc2ccccc2)[C@@H](C)CN([C@H](C)CO)C(=O)c2cc(NC(=O)Nc3ccc(C(F)(F)F)cc3)ccc2O1 | 8 | 70 | -0.17 | -1 | 19
Cc1sc2nc(SCc3n[nH]c(=S)n3-c3ccccc3)nc(N)c2c1C | · | -21 | · | · | -21
SMILES | Hedgehog inh | NOMO-1 viab | YB-1 expr inh | PD-1 reversal | MITF inh
Fc1cccc(Cl)c1CSC1=NCCN1 | 38 | 136* | -0.17 | -1 | 17
COc1ccc(C2=Nc3ccccc3SC(c3ccccc3)C2)cc1 (centres undefined) | 80* | 113* | -0.022 | -1 | -3
C[C@H](CO)N1C[C@H](C)[C@H](CN(C)Cc2ccc(Cl)c(Cl)c2)Oc2ccc(NS(=O)(=O)c3ccc(Cl)cc3)cc2CC1=O | 22 | 102* | 0.45 | 1 | 27
CC(C)NC(=O)Nc1ccc2c(c1)C(=O)N([C@H](C)CO)C[C@@H](C)[C@@H](CN(C)Cc1ccc(-c3ccccc3)cc1)O2 | 67* | 24 | -0.1 | 0 | -5
C[C@@H]1CN([C@H](C)CO)C(=O)Cc2cc(NC(=O)C3CCCCC3)ccc2O[C@@H]1CN(C)Cc1ccc(-c2ccccc2)cc1 | 43 | 113* | 0.069 | -4 | 16
c1ccc(CCNc2ncnc3scc(C4COc5ccccc5O4)c23)cc1 (centres undefined) | · | 60 | · | -2 | 32
C[C@H](CO)N1C[C@H](C)[C@@H](CN(C)C(=O)NC2CCCCC2)Oc2c(NC(=O)C3CC3)cccc2C1=O | -40 | 4 | 0.23 | 1 | -8
C/C(CCc1oc2ccccc2c1-c1ccc(C)o1)=N\O | · | 108* | 0.23 | -1 | 0
Cc1ccc(S(=O)(=O)Nc2ccc3c(c2)C(=O)N([C@@H](C)CO)C[C@@H](C)[C@@H](CN(C)C(=O)Nc2c(C)noc2C)O3)cc1 | 5 | 0 | -0.039 | 0 | 3
C=C1C(=O)O[C@H]2C1[C@H](OC(=O)/C(=C/CO)COC(=O)/C(C)=C/CO)CC(=C)[C@@H]1CC(=O)[C@@H](C)[C@@H]12 (some centres undefined) | 16 | 108* | -0.29 | -6 | 12
CCC(C)C(=O)OCC1(c2ccc(C)cc2OC(=O)C(C)C)CO1 (centres undefined) | -18 | 118* | 0.96 | -9 | 2
Cc1ccc2c(C)c(C(=O)Nc3sc4c(c3C(=O)NCc3ccco3)CCC4)oc2c1 | · | 103* | · | · | 0
C[C@@H]1CN([C@H](C)CO)C(=O)c2cc(NC(=O)Nc3ccc(C(F)(F)F)cc3)ccc2O[C@@H]1CN(C)Cc1ccc2c(c1)OCO2 | · | 49 | 0.057 | 0 | -10
Cc1ccnc(NC(c2ccccn2)c2ccc3ccc(C)nc3c2O)c1 (centres undefined) | · | 116* | · | -14 | 75
COc1cc(C(=O)Nc2cc(-c3nc4ncccc4o3)ccc2C)ccc1OCc1ccc(Cl)cc1 | · | 112* | · | -11 | ?
